From paper PMC4336329 (PLoS ONE, 2015)
Screen size: about 310,000 compounds; about 14,000 (4.5%) showed an effect of 50% or more. Effects have a minus sign here. This excerpt belongs to a sample that is enriched for strong results.

What follows are compounds tested against human ether-à-go-go-related gene (hERG) potassium channel (human, UniProt Q12809) (assay: primary screen, population patch clamp on CHO cells stably expressing hERG; higher = less effect of the substance).
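Also: peak tail current of the secondary pulse compared with the same well before compound.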

Sequence of human ether-à-go-go-related gene (hERG) potassium channel (Q12809 whole entry, looked up): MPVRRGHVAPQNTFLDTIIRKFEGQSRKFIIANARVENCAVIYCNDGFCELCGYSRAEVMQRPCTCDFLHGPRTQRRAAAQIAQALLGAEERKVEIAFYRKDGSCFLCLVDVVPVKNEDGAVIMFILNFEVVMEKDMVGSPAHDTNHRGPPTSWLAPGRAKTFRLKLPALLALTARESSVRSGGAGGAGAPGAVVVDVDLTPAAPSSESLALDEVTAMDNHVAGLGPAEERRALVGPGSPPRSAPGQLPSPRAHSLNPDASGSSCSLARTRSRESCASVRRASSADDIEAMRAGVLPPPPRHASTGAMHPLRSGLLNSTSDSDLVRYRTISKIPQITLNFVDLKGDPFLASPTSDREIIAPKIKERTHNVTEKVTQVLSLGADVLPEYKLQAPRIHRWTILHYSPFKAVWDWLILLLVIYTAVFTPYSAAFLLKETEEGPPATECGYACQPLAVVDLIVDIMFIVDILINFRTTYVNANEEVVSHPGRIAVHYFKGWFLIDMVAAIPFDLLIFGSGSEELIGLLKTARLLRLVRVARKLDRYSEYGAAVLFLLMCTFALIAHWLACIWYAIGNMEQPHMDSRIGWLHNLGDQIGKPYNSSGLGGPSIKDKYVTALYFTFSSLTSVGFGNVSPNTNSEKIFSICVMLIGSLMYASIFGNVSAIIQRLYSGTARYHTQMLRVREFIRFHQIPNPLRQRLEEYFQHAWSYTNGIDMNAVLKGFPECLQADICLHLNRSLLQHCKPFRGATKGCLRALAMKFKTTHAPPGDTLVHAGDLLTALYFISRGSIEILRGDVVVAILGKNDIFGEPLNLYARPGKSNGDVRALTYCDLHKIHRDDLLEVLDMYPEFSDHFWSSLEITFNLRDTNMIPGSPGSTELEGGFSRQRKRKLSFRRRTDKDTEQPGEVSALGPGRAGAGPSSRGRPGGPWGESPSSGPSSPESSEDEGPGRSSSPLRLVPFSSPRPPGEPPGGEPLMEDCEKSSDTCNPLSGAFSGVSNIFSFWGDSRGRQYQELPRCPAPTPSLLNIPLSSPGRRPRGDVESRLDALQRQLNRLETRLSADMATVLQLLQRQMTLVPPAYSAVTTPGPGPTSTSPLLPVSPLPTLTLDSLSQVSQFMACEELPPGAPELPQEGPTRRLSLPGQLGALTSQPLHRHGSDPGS

Row | Structure (SMILES) | hERG current change (%, negative = inhibition) at 10uM
1 | CCOC(=O)c1nn(-c2cccc(C)c2)c2nnc(Cc3ccc(C)cc3)c(=O)n12 | -16.1%
2 | COC(=O)c1ccc(Cn2nc(-c3ccc(C)cc3)ccc2=O)cc1 | 23.5%
3 | CC1(C)CC(=O)C=C(NCCN2CCNCC2)C1 | -2.18%
4 | Cc1nc2c(C)cccn2c1/C(O)=C1\C(=O)C(=O)N(CCN(C)C)C1c1ccncc1 (centres unmarked) | 4.49%
5 | COc1ccc(NS(=O)(=O)c2ccc(OCC(=O)N3CCOCC3)cc2)cc1Cl | 8.46%
6 | CCN(CC)C(=O)C1CCN(CC2CC=CCC2)CC1 (centres unmarked) | -0.0716%
7 | COc1ccc(-c2csc3nc(C)nc(N4CCCCC4)c23)cc1OC | -7.85%
8 | COc1cc(CN2CCN(c3cccc(C)c3C)CC2)cc(Br)c1O | -12.6%
9 | O=C(COC(=O)c1cccc(S(=O)(=O)N2CCOCC2)c1)Nc1ccc(Cl)cn1 | -61.1%
10 | COc1ccc2nc(-c3ccccc3)[nH]c2c1 | -1.4%
11 | Cc1cc(NC(=S)NC(=O)c2ccco2)c2ccccc2n1 | -1.51%
12 | O=C(c1cccc(S(=O)(=O)N2CCc3ccccc32)c1)N1CCc2ccccc2C1 | -13%
13 | COc1ccc(C)c2sc(N(CCCN(C)C)C(=O)c3ccc(S(=O)(=O)N4CCc5ccccc5C4)cc3)nc12.Cl | 9.73%
14 | CCN1CCN(C(=O)c2cc3cc(F)ccc3[nH]2)CC1 | -65%
15 | O=C(NCc1ccco1)c1ccc(Cl)c(S(=O)(=O)N2CCOCC2)c1 | -7.4%
16 | COC(=O)C1CSc2[nH]c(=O)sc2C1c1ccc(OC)c(OC)c1 (centres unmarked) | 0.0419%
17 | CCOC(=O)C1(Cc2ccccc2C(F)(F)F)CCN(C(C)CCn2cccn2)CC1 (centres unmarked) | -65.6%
18 | COc1ccc(N2CCN(C3CCCN(Cc4cccc(C)c4)C3)CC2)cc1 (centres unmarked) | -32.8%
19 | Nc1nonc1OCCN1CCN(c2ccc([N+](=O)[O-])c3cccnc23)CC1 | -71.7%
20 | CN1CCN(CC(=O)Nc2ccc(Cl)cc2Cl)CC1 | -69.4%
21 | Cc1ccc(F)cc1NC(=O)N1CCN(c2ccnc3cc(Cl)ccc23)CC1 | -67%
22 | O=C(c1ccco1)N1N=C(c2ccc(Cl)cc2)CC1c1ccco1 (centres unmarked) | 15%
23 | COc1ccc(C(C)n2c(C)c3c(C)nnc(C)c3c2C)cc1 (centres unmarked) | -57.9%
24 | O=C(CN1CCN(c2ccccc2F)CC1)Nc1ccccc1F | -1.86%

Row | Structure (SMILES) | hERG current change (%, negative = inhibition) at 10uM
25 | O=S(=O)(NCCc1ccncc1)c1ccccc1 | 4.04%
26 | COc1cc(OC)cc(-c2cc3nc(C)c(CCC(=O)NC(C)CCc4ccco4)c(C)n3n2)c1 (centres unmarked) | -58.4%
27 | Cc1ccc(C(=O)OC2CCN(c3ccc([N+](=O)[O-])cc3)CC2)cc1 | -1.78%
28 | CC(C)C(c1nnnn1Cc1ccccc1)N1CCN(Cc2ccco2)CC1.Cl (centres unmarked) | -32.1%
29 | O=C(CCCOc1ccc(Br)cc1)NCCc1ccc(OC(F)F)cc1 | -67.7%
30 | C=CCn1c(O)c(C(C)=NCC2CCCO2)c(=O)[nH]c1=O (centres unmarked) | -6.3%
31 | O=C(CSc1nc(-c2ccccc2)cs1)Nc1nccs1 | -8.07%
32 | COc1cccc(OCc2nnc(SCC(=O)NCc3ccco3)n2C)c1 | -0.586%
33 | CCN(CC(=O)Nc1cc(C)nn1-c1nc(C)cc(C)n1)Cc1ccccc1 | -42.8%
34 | CCc1sc(C(=O)Nc2cc(S(=O)(=O)N3CCOCC3)ccc2OC)cc1C | 7.24%
35 | CCc1ccc(-c2cc(C)no2)cc1S(=O)(=O)Nc1cc(C)on1 | 10.3%
36 | COc1ccc(CN2CC(=O)N3[C@H]4c5ccccc5OC[C@@H]4[C@H](c4ccccc4)[C@]3(C)C2=O)cc1 | 15.3%
37 | Cc1ccccc1C(=O)Nc1ccc2c(c1)OCCO2 | 6.96%
38 | CNC(=O)c1cc2cc(OC)ccc2n1CCN(C)C | -11.6%
39 | CCOC(=O)c1ccc(NC(=O)COc2ccc(CNC3CCCCC3)cc2OC)cc1 | -26%
40 | O=C(NCCc1ccccn1)c1ccc(OC2CCN(Cc3ccccn3)CC2)cc1 | 2.88%
41 | Cl.Fc1ccccc1C(c1nnnn1Cc1ccc2c(c1)OCO2)N1CCN(Cc2ccco2)CC1 (centres unmarked) | -56.4%
42 | Cc1ccc(S(=O)(=O)N(C)C)cc1NC(=S)N(CCC#N)Cc1cccnc1 | -10.3%
43 | CCn1c(=O)c(C(=O)NCc2ccccc2)c(O)c2ccccc21 | 19.1%
44 | CCCNc1nc2c(c(=O)[nH]c(=O)n2C)n1CCc1ccccc1 | 4.04%
45 | CC(C)=CCN1CCN(Cc2ccc3nsnc3c2)CC1CCO (centres unmarked) | -19.4%
46 | Cc1cccc(C(=O)NC(=S)NNC(=O)c2cccs2)c1 | 17.2%
47 | COc1ccc(-n2c(-c3ccc(Br)cc3)c[n+]3c2SC(C)C3)cc1.[Br-] (centres unmarked) | -72.6%
